# Results: PubChem BioAssay AID743360 (Molecular Libraries Program, Specialized Chemistry Center, …, 2014)
# Unmarked numbers belong to inactive results. Calls of active or inactive are those of the source.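 Rule for the calls: active = calcium retention capacity relative to untreated control above about 1.1 ratio (limit read from the data); inactive = the rest.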
# Assay: mitochondrial Ca2+ retention capacity increase – biochemical, dry powder samples, uHTS hits, Calcium Green-5N, dose response (AID 743360)
# Details: isolated mitochondria, Ca retention capacity
row,SMILES,CRC/CRC0 ratio at 12.5 uM (higher = more inhibition)
1,COc1ccc(NC(=O)c2cc(-c3cccc(O)c3)on2)cc1Cl,3.26 (active)
2,O=C(Nc1ccccc1OCc1ccccc1)c1cc(-c2cccc(O)c2)on1,1.14 (active)
3,COc1ccc(Cl)cc1C(=O)Nc1cccc(CN2CCNCC2)c1,1.52 (active)
4,CN1CCN(c2ccc(NC(=O)c3ccc(OCc4ccccc4)cc3)cc2)CC1,1.08
5,CN1CCN(CCc2ccc(NS(=O)(=O)c3cccc(Cl)c3)cc2)CC1,> 1
6,O=C(Nc1ccc(Cl)cc1)c1cc(-c2ccccc2)on1,> 1
7,COc1ccc(Cl)cc1C(=O)Nc1ccc(CCN2CCCCC2)cc1,1.51 (active)
8,COc1ccccc1C(=O)Nc1ccc(C(=O)N2CCCCC2)cc1,> 1
9,Cc1cc(NC(=O)c2ccc(-n3cnnc3)cc2)no1,> 1
10,CN1CCN(c2ccc(NS(=O)(=O)c3ccc(F)c(Cl)c3)cc2)CC1,1.08
11,COc1ccc(Cl)cc1C(=O)Nc1ccc(N2CCCCC2)cc1,1.05
12,O=C(Nc1cc(Cl)cc(Cl)c1)c1cc(-c2cccc(O)c2)on1,12.1 (active)
13,COc1ccc(Cl)cc1S(=O)(=O)Nc1ccc(CN2CCCCC2)cc1,1.05
14,COc1ccc(Cl)c(C(=O)Nc2ccc(CN3CCN(C)CC3)cc2)c1,> 1
15,C[C@@H]1CCC[C@H](C)N1CCCC(=O)c1ccc(Br)cc1,1.01
16,COc1ccc(Cl)c(C(=O)Nc2ccc(CN3CCCCC3)cc2)c1,> 1
17,O=C(Nc1ccc(CN2CCCCC2)cc1)c1cccc(OCc2ccccc2)c1,3.54 (active)
